# In publication PMC8384837, “Expanding the binding specificity for RNA recognition by a PUF domain”:
# Numbering of substitutions follows the chain as printed.
# What was measured:
# Experiment in all cases: yeast three-hybrid, YBZ-1, SC-Leu-His + 0.5 mM 3-AT, 4 days
# Conditions in all cases: tags: N-Gal4 AD-HA kept; label: inside an RPR1-promoter hybrid RNA with tandem MS2 sites; ssRNA
# PUM1 PUF domain R5-MSR = PUM1 PUF domain R5-MSR (Homo sapiens, UniProt Q14671 828-1176, C1007M;R1008S;Q1011R)
# Summary of the method: (§1)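 The interaction score is the logarithmic change in variant frequency from input to selection. It uses log2, with a pseudocount of 1 for absent variants, and frequencies came from PCR-amplified, Illumina-sequenced repeat regions. The libraries were Pumilio-1 PUF domains randomized at the three base-contacting residues per repeat, co-expressed with matching RNA elements in strain YBZ-1 (LexA–MS2 coat fusion, HIS3 reporter). Plating lasted four days on SC-Leu (input) or SC-Leu-His + 0.5 mM 3-AT (selection).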
# PUM1 PUF domain R3-VNE = PUM1 PUF domain R3-VNE (Homo sapiens, UniProt Q14671 828-1176, C935V;R936N;Q939E)
# Summary of the method: as §1
# PUM1 PUF domain R8-RKR = PUM1 PUF domain R8-RKR (Homo sapiens, UniProt Q14671 828-1176, N1122R;Y1123K;Q1126R)
# Summary of the method: as §1
# PUM1 PUF domain R3-LYS = PUM1 PUF domain R3-LYS (Homo sapiens, UniProt Q14671 828-1176, C935L;R936Y;Q939S)
# Summary of the method: as §1
# PUM1 PUF domain R8-SRR = PUM1 PUF domain R8-SRR (Homo sapiens, UniProt Q14671 828-1176, N1122S;Y1123R;Q1126R)
# Summary of the method: as §1
# PUM1 PUF domain R6-SRR = biological target: T1, PUM1 PUF domain R6-SRR (Homo sapiens, UniProt Q14671 828-1176, N1043S;Y1044R;Q1047R)
# T1 sequence: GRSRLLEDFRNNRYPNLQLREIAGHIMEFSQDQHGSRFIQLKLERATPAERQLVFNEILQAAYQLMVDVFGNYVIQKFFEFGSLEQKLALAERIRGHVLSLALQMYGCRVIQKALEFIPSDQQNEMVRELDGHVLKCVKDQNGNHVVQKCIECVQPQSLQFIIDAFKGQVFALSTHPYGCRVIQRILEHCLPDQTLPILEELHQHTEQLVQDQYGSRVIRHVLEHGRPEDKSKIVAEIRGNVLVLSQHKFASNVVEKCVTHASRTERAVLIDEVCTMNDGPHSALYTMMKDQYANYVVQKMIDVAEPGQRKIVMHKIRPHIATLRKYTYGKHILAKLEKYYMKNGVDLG
# Summary of the method: as §1
# PUM1 PUF domain R6-AYG = biological target: T2, PUM1 PUF domain R6-AYG (Homo sapiens, UniProt Q14671 828-1176, N1043A;Q1047G)
# T2 sequence: T1 sequence with S216A, R217Y, R220G
# Summary of the method: as §1
# PUM1 PUF domain R5-RMK = PUM1 PUF domain R5-RMK (Homo sapiens, UniProt Q14671 828-1176, C1007R;R1008M;Q1011K)
# Summary of the method: as §1
# PUM1 PUF domain R3-QPE = PUM1 PUF domain R3-QPE (Homo sapiens, UniProt Q14671 828-1176, C935Q;R936P;Q939E)
# Summary of the method: as §1
# PUM1 PUF domain R6-SHE = biological target: T3, PUM1 PUF domain R6-SHE (Homo sapiens, UniProt Q14671 828-1176, N1043S;Y1044H;Q1047E)
# T3 sequence: T1 sequence with R217H, R220E
# Summary of the method: as §1
# PUM1 PUF domain R1-RMT = PUM1 PUF domain R1-RMT (Homo sapiens, UniProt Q14671 828-1176, S863R;R864M;Q867T)
# Summary of the method: as §1
sequence,measurement,setting,value
GGCUAGAACUAGUGGAUCCCCCGGCGCCCGGCGGCUCGAGCCCGGGUAAGUGUAAAUAGUCUGCAUGCCGCCGGGCGCCAUGCCUGCAGGUCGACUCUAGAAAACAUG,binding signal,PUM1 PUF domain R5-MSR,1 log2 enrichment (interaction score)
same,binding signal,PUM1 PUF domain R3-VNE,3.16 log2 enrichment (interaction score)
same,binding signal,PUM1 PUF domain R8-RKR,3.9 log2 enrichment (interaction score)
same,binding signal,PUM1 PUF domain R3-LYS,4.77 log2 enrichment (interaction score)
same,binding signal,PUM1 PUF domain R8-SRR,1.78 log2 enrichment (interaction score)
same,binding signal,PUM1 PUF domain R6-SRR,3.04 log2 enrichment (interaction score)
same,binding signal,PUM1 PUF domain R6-AYG,1.05 log2 enrichment (interaction score)
GGCUAGAACUAGUGGAUCCCCCGGCGCCCGGCGGCUCGAGCCCGGGUAAGUGUCAAUAGUCUGCAUGCCGCCGGGCGCCAUGCCUGCAGGUCGACUCUAGAAAACAUG,binding signal,PUM1 PUF domain R5-MSR,3.83 log2 enrichment (interaction score)
same,binding signal,PUM1 PUF domain R5-RMK,2.87 log2 enrichment (interaction score)
GGCUAGAACUAGUGGAUCCCCCGGCGCCCGGCGGCUCGAGCCCGGGUAAGUGUAAUUAGUCUGCAUGCCGCCGGGCGCCAUGCCUGCAGGUCGACUCUAGAAAACAUG,binding signal,PUM1 PUF domain R3-QPE,2.87 log2 enrichment (interaction score)
same,binding signal,PUM1 PUF domain R3-LYS,5.78 log2 enrichment (interaction score)
GGCUAGAACUAGUGGAUCCCCCGGCGCCCGGCGGCUCGAGCCCGGGUAAGUGGAAAUAGUCUGCAUGCCGCCGGGCGCCAUGCCUGCAGGUCGACUCUAGAAAACAUG,binding signal,PUM1 PUF domain R6-SHE,4.66 log2 enrichment (interaction score)
GGCUAGAACUAGUGGAUCCCCCGGCGCCCGGCGGCUCGAGCCCGGGUAAGUGUAAGUAGUCUGCAUGCCGCCGGGCGCCAUGCCUGCAGGUCGACUCUAGAAAACAUG,binding signal,PUM1 PUF domain R3-VNE,0.75 log2 enrichment (interaction score)
GGCUAGAACUAGUGGAUCCCCCGGCGCCCGGCGGCUCGAGCCCGGGUAAGUGUAAAUGGUCUGCAUGCCGCCGGGCGCCAUGCCUGCAGGUCGACUCUAGAAAACAUG,binding signal,PUM1 PUF domain R1-RMT,1.2 log2 enrichment (interaction score)
GGCUAGAACUAGUGGAUCCCCCGGCGCCCGGCGGCUCGAGCCCGGGUAAGUGUAAAUUGUCUGCAUGCCGCCGGGCGCCAUGCCUGCAGGUCGACUCUAGAAAACAUG,binding signal,PUM1 PUF domain R1-RMT,3.66 log2 enrichment (interaction score)
GGCUAGAACUAGUGGAUCCCCCGGCGCCCGGCGGCUCGAGCCCGGGUAAGCGUAAAUAGUCUGCAUGCCGCCGGGCGCCAUGCCUGCAGGUCGACUCUAGAAAACAUG,binding signal,PUM1 PUF domain R8-RKR,5.43 log2 enrichment (interaction score)
same,binding signal,PUM1 PUF domain R8-SRR,2.8 log2 enrichment (interaction score)
